Shown are actives, neighbours in structure and some others; about 19% of the full set was active somewhere.
DT40 TDP1 CPT – growth inhibition of DT40 Tdp1-/-;hTDP1 cells with camptothecin (screen for TDP1 inhibitors); AID 686979; chicken DT40 Tdp1-/-;hTDP1 cells + 20 nM CPT, ATP luminescence, 48 h; Potency, µM (doses to about 46.2 µM), without a hit: at the top dose activity change, negative = growth inhibition, most hits filed as inhibitors; 420,000 tested, 12% active; note: potency is the fitted concentration of half-maximal effect; nearly all actives have a fitted effect of over 55% in size
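Cell growth measured by CellTiter-Glo luminescence after a minimum 48 h, 37 C compound exposure with 20 nM CPT in Tdp1-knockout DT40 cells stably expressing hTDP1, seeded 400/well; qHTS titration format.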
HT1080 IDH1KD tx – kills HT-1080 cells with IDH1 knockdown. HT-1080 IDH1 knockdown viability, ATP luminescence, 48 h. 360,000 tested, 2% active. Potency, µM (series often up to 46.1 µM), for the others: at the highest dose activity, negative = toxicity, most hits filed as cytotoxic. AID 686971;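 note: potency is the fitted concentration of half-maximal effect; 0% = DMSO wells and -100% = cell-free medium wells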
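After a 2 h attachment period, IDH1KD HT-1080 cells took pin-transferred compound for 48 h at 37 °C; ATP-based luminescence after 10 min room-temperature reagent incubation reported viability.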
ELG1 DNA repair – inhibitors of ELG1-dependent DNA repair in HEK293T cells. Potency, µM (doses to about 46.1 µM), for the others: at the highest dose activity change, negative = inhibition, actives largely listed as inhibitors. AID 504467. HEK293T ELG1-luciferase reporter, luminescence, 16 h; DNA damage induced by 5-fluorouridine. 330,000 tested, 2.3% active; note: potency is the fitted concentration of half-maximal effect; nearly all actives have a fitted effect of over 55% in size
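Luminescence from the luciferase reporter, measured 30 min after ONE-Glo reagent at room temperature, was the read-out. Beforehand, 2,000 cells per well were exposed for 16 hr at 37 °C to 5-fluorouridine together with compound or vehicle.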
IL1B secr inh – inhibitors of inflammasome signaling (IL-1 beta secretion); AID 743279; 360,000 tested, 4.7% active; THP-1 LPS/ATP IL-1B secretion, AlphaLISA, 16 h; stronger effect = lower value; activity change, % at 57.5 µM; in the data active = activity change below about -50%; inconclusive = mostly about -30% to -49%
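THP-1 cells pretreated 1 hr with compounds (up to 57.5 uM final), then stimulated with LPS (250 ng/mL final) plus ATP (1.25 mM final); secreted IL-1B measured by AlphaLISA after 16 hr, decreased signal indicating inhibition.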
HT1080NT lethal – kills 2HG-producing HT-1080-NT fibrosarcoma cells. HT-1080-NT fibrosarcoma viability, CellTiter-Glo ATP luminescence, 48 h. 360,000 tested, 1.6% active. Potency, µM (top dose mostly 46.1 µM), for the others: at the top dose activity, negative = less viability, usual class: cytotoxic;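 note: NT is the 2HG producing partner of a matched IDH1 knockdown line; potency is the fitted concentration of half-maximal effect; 0% = DMSO-treated cells and -100% = media-only wells without cells; nearly all actives have a fitted effect of over 55% in size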
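Compounds were tested in concentration-response format on HT-1080-NT cells for 48 hours at 37 degrees C. Cell viability came from CellTiter-Glo luminescence; curves were classified by r2, response magnitude and activity.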
TDP1 cell noCPT – qHTS for Inhibitors of human tyrosyl-DNA phosphodiesterase 1 (TDP1): qHTS in cells in absence of CPT | DT40 Tdp1-/- hTDP1 cells, no CPT, ATP luminescence, 48 h | Potency, µM (series often up to 46.2 µM), for inactives: at the highest dose activity change, negative = growth inhibition, actives largely listed as inhibitors | 420,000 tested, 15% active; note: potency is the fitted concentration of half-maximal effect; nearly all actives have a fitted effect of over 55% in size
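Growth kinetics read by CellTiter-Glo luminescence after ≥48 hr at 37 °C. Cells: DT40 Tdp1-/- stably carrying human TDP1, 400 per well, compound exposure in the absence of CPT (DMSO vehicle).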
* = called active by the depositor; ? = inconclusive; nt = no result given; [ ] = dose if it differs, or a comment. Unless noted, calls come from the whole dose curve; as a rule, active = well fitted curve in the direction sought with a large enough effect; inconclusive = small, poorly fitted or top-dose-only effect, or another doubt; inactive = no such curve, though single readings can be large; an effect the other way counts as inactive or inconclusive. Unless noted, % is set by controls: 0 for no effect and ±100 for the full control effect.

SMILES	DT40 TDP1 CPT	HT1080 IDH1KD tx	ELG1 DNA repair	IL1B secr inh	HT1080NT lethal	TDP1 cell noCPT
Cc1oc2c(c1C(=O)NCc1cccnc1)C(=O)c1ccccc1C2=O	0.92µM*	2.6µM*	1.6µM*	-81*	4.1µM*	1µM*
CCCOc1ccc(N2C(=O)CC(SC(=N)N3N=C(c4ccccc4)CC3c3ccccc3)C2=O)cc1 (centres undefined)	18µM*	-1%	?	0	11%	18µM*
O=C(COC(=O)CN1C(=O)C2CCCCC2C1=O)NNC(=O)c1ccc(Cl)cc1 (centres undefined)	2%	0%	5%	5	-1%	-2%
COc1cccc(-c2oc3c(c2C(=O)OCCN(C)C)C(O)CCC3)c1 (centres undefined)	-2%	12%	nt	16	-17%	1%
O=C(Nc1cc(=O)[nH]c(=O)[nH]1)c1cc(Cl)ccc1Cl	3.3µM*	3.3µM*	?	59	?	4.1µM*
COc1cccc(NC(=O)c2cc3ccccc3o/c2=N\O)c1	15µM*	-25%	?	?	-25%	13µM*
COc1cccc2sc(NC(=O)c3ccc(Br)s3)nc12	-24%	?	?	-1	?	?
C(=N\Nc1ncnc2ccccc12)/c1ccccc1	3.7µM*	?	?	49	23µM*	4.6µM*
O=C(NOCC1CC1)c1ccc(F)c(F)c1Nc1ccc(I)cc1Cl	?	nt	nt	nt	nt	15µM*
COc1ccc(C(=O)Nc2nc3ccccc3[nH]2)cc1OC	-21%	?	?	-12	3%	-23%
CCCOc1ccc(-c2nc3ccccc3c(=O)o2)cc1	0%	nt	nt	nt	nt	4%
O=[N+]([O-])c1ccc(S(=O)Cc2ccccc2)c([N+](=O)[O-])c1 (centres undefined)	0.46µM*	16µM*	nt	-101*	16µM*	0.58µM*
CC1CCN(c2ccc(NC(=O)Cn3c(=O)oc4ccccc43)cc2)CC1	?	1%	6%	-2	22%	0%
CCC(C)NC(=O)Cn1cnc2sc(C)c(S(=O)(=O)N3CCN(c4ncccn4)CC3)c2c1=O (centres undefined)	8%	1%	1%	4	16%	2%
CC(C)Cn1c(N)c(C(=O)COC(=O)Cc2cccc(C(F)(F)F)c2)c(=O)n(C)c1=O	16µM*	-5%	?	11	-13%	21µM*
CCOc1ccc2[nH]c(=O)c(CN(Cc3ccco3)C(CC)c3nnnn3Cc3ccccc3)cc2c1 (centres undefined)	?	?	?	?	-24%	?
CCc1cc2c(=O)c(-c3nc4ccccc4n3C)c(C)oc2cc1OC(C)=O	?	-7%	-23%	17	-7%	?
CN(C)CCNC(=O)c1onc(CSc2ccc(F)c(F)c2)c1C(=O)NCCN(C)C	-26%	-20%	?	?	-22%	16µM*
CCCCc1cc2c(=O)c(C(=O)OC)c[nH]c2cc1OCc1ccccc1	-7%	nt	nt	nt	nt	1%
CC(=O)Nc1ccc(C(=O)Nc2ccc(S(=O)(=O)N3CCCC3)cc2)cc1	-24%	0%	?	-13	-5%	-17%
Cc1ccccc1C(=O)Nc1ccc(S(=O)(=O)N2CCC(c3nc4ccccc4s3)CC2)cc1	13µM*	nt	nt	nt	nt	21µM*
Cc1ccccc1C(=O)OCC(=O)N(C)c1c(N)n(Cc2ccccc2)c(=O)[nH]c1=O	5%	3%	25%	-4	3%	1%
O=C(NCc1ccc(F)c(F)c1)c1cccc2c(-c3cccnc3)coc12	?	?	nt	-63*	-23%	?
COC(=O)c1ccc2c(CCO)c[nH]c2c1	-18%	17%	?	-4	20%	-25%
S=c1nc(NCCc2ccccc2Cl)c2ccccc2[nH]1	-28%	?	?	-6	?	26µM*
SMILES	DT40 TDP1 CPT	HT1080 IDH1KD tx	ELG1 DNA repair	IL1B secr inh	HT1080NT lethal	TDP1 cell noCPT
O=C(CCN1C(=O)c2ccccc2C1=O)c1ccccc1	1%	2%	nt	-15	10%	-20%
CC1CCC2(OC1)OC1CC3C4CC[C@@H]5CC(O)CC[C@@]5(C)C4CC(=O)[C@]3(C)C1C2C (some centres undefined)	-18%	nt	nt	nt	nt	-23%
Cc1ccc(NC(=O)c2ccc3c(c2)CCN3S(C)(=O)=O)cc1C	-110%	-13%	-4%	-18	-20%	?
CN(C)CCCN(C(=O)c1cccs1)c1nc2cc3c(cc2s1)OCO3	-18%	2%	?	-10	-12%	?
Cc1cc(Cl)c2oc(C(=O)NCC(C)(C)N3CCOCC3)c(C)c2c1	23µM*	10%	?	50	5%	?
O=C(NCc1ccccc1Cl)C1CCC(CNc2nc(=S)[nH]c3ccccc23)CC1 (centres undefined)	?	1%	?	3	0%	26µM*
CC(Sc1nc(-c2ccccc2)c(C#N)c(=O)[nH]1)C(=O)Nc1ccc(F)cc1 (centres undefined)	-4%	nt	nt	nt	nt	0%
COc1ccc(F)c(CN(C)CC2CCCN(CCc3ccc(F)cc3)C2)c1 (centres undefined)	?	?	-10%	-58*	?	16µM*
Cc1cc2c(cc1C)C(c1ccccc1OC(C)C)CC(=O)N2 (centres undefined)	?	2.3µM*	0%	-10	4.1µM*	?
Cc1cc2nc(CN(C)C(=O)C3CCC(=O)N(C4CCCC4)C3)[nH]c2cc1C (centres undefined)	2%	11%	nt	-10	7%	-14%
Cc1ccccc1NC(=O)Cn1c(=O)n(Cc2ccc3c(c2)OCO3)c(=O)c2ccc(C(=O)NC3CCCCC3)cc21	5.8µM*	nt	nt	nt	nt	7.3µM*
COc1ccc(Br)cc1CN(C)CC(=O)Nc1c(Cl)cccc1Cl	?	-20%	-4%	?	-17%	23µM*
COc1ccc(O)c(CN2CCC3(CCC(CNC(=O)c4ccco4)O3)CC2)c1 (centres undefined)	-2%	nt	nt	nt	nt	-12%
CCn1c(=O)c(CCC(=O)NCCN2CCOCC2)c(C)c2c(C)nn(-c3ccccc3)c21	21µM*	9%	-20%	-15	-2%	?
CCc1ccccc1N(CC(=O)N1CCN(c2ccc(F)cc2)CC1)S(C)(=O)=O	15µM*	8%[9.24 µM]	-21%	1	-4%	23µM*

High-throughput results deposited in PubChem BioAssay by National Center for Advancing Translational Sciences (NCATS).
